In PubChem BioAssay (NCATS):
Records with an inconclusive call do not appear. Active and inactive are the calls of the source. Calls follow the shape of the dose curve; as a rule, active = well fitted curve in the direction sought with a large enough effect; inconclusive = small, poorly fitted or top-dose-only effect, or another doubt; inactive = no such curve, though single readings can be large; an effect the other way counts as inactive or inconclusive.

Columns and labels:
[1] = qHTS for inhibitors of adenylyl cyclases using a fission yeast platform: a pilot screen against the NCATS LOPAC library (AID 1347410)
Method in brief: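 S. pombe CHP2027 (AC9-GNAS-PDE4D2) carrying a PKA-repressed fbp1-GFP reporter was exposed to LOPAC compounds (final up to 57 µM) for 18 h at 30C in the dark, in EMM with histidine, lysine and uracil; GFP gain-of-signal read by laser scanning cytometry.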

[2] = qHTS to identify inhibitors of the type 1 interferon - major histocompatibility complex class I in skeletal muscle: primary screen against the NCATS Mechanism Interrogation Plate v5.0 (MIPE) Libary (AID 1347411); also: nearly all actives have a fitted effect of over 65% in size
Method in brief: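 Immortalized human myoblasts (C25cl48) with HiBit knocked into endogenous HLA-B*08:01 were stimulated with 4 ng/ml IFN-beta and given compounds in 11-point 1:3 titration from 46 uM. After 24 h at 37 C, lytic HiBiT luminescence was read.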

[3] = Validation qHTS assay for inhibitors of Activation Induced Cytidine Deaminase (AID): UDG Counterscreen signal (AID 1347427); also: potency is read from the fitted curve at half-maximal effect
Method in brief: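 Counterscreen read of UDG activity (2 U/mL, 4/3x) in the FRET deamination format with AID (1 uM, 4/3x), DJC20/DJC23 substrates (250 nM, 4x), 4 h at room temperature. NaOH stop, fluorescence at 560 ex/665 em.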

[4] = target: Single-stranded DNA cytosine deaminase (Homo sapiens) (UniProt Q9GZX7); experiment: Validation qHTS assay for inhibitors of Activation Induced Cytidine Deaminase (AID): AID signal (AID 1347429); also: potency is read from the fitted curve at half-maximal effect
Single-stranded DNA cytosine deaminase (Homo sapiens), sequence (Q9GZX7 whole entry, looked up): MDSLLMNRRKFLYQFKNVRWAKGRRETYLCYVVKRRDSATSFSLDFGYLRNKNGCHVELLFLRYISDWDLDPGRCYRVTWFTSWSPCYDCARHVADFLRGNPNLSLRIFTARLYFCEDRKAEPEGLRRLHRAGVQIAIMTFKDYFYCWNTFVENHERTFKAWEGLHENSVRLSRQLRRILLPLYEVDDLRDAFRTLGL
Method in brief: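 FRET deamination assay: 1 uM AID (4/3x stock) with UDG, compound up to 114 uM, then 250 nM DJC20/DJC23 substrate (4x stock) for 4 hr at room temperature. NaOH added, 30 min; fluorescence read 540/590 nm.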

[5] = Primary qHTS for inhibitors of La Crosse Virus (LACV) - induced cell death in SH-SY5Y cells (AID 1508616);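 also: top concentration of the series differs between compounds; higher means more rescue of cells from virus-induced death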
Method in brief: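 SH-SY5Y cells (6000/well) plated 24 h, then given compounds by pin transfer and LACV at 0.01 MOI for 6 days at 37C. Viability measured by ATPLite luminescence, normalized to infected DMSO and uninfected DMSO.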

[6] = target: Calcium and integrin-binding protein 1 (Homo sapiens) (UniProt Q99828); experiment: Validation qHTS for Identification of Calcium Integrin Binding protein 1 (CIB1) Competitor (AID 1508618)
Calcium and integrin-binding protein 1 (Homo sapiens), sequence (Q99828 whole entry, looked up): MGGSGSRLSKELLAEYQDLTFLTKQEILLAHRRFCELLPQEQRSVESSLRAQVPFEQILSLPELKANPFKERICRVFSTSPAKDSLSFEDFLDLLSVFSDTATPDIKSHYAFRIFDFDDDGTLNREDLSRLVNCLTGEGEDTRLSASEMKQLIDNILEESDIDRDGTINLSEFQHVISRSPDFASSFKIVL
Method in brief: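 Displacement of FITC-alphaIIb peptide (100 nM) from CIB1-GST (1 uM) is monitored by polarization in quantitative HTS format; buffer carries 5 mM CaCl2 and 125 mM NaCl at pH 7.4, incubations are at room temperature.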

[7] = target: Calcium and integrin-binding protein 1 (Homo sapiens) (UniProt Q99828); experiment: Primary qHTS for Identification of Calcium Integrin Binding Protein 1 (CIB1) Competitor (AID 1508620);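 also: GST tagged CIB1 binding a fluorescein labelled alphaIIb integrin peptide tracer; top concentration of the series differs between compounds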
Method in brief: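 Fluorescence polarization competition: CIB1-GST (1 uM final) preincubated with compound 15 min at room temperature, then FITC-labeled alphaIIb peptide (100 nM final) added for another 15 min. Polarization read at Ex 480/Em 540.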

[8] = target: Protein phosphatase 1D (Homo sapiens) (UniProt O15297); experiment: RapidFire Mass Spectrometry qHTS Assay for Modulators of WT P53-Induced Phosphatase 1 (WIP1) (AID 1347424);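 also: amount of dephosphorylated VEPPL-S-QETFS peptide product formed by WIP1; series mostly up to about 63 µM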
Protein phosphatase 1D (Homo sapiens), sequence (O15297 whole entry, looked up): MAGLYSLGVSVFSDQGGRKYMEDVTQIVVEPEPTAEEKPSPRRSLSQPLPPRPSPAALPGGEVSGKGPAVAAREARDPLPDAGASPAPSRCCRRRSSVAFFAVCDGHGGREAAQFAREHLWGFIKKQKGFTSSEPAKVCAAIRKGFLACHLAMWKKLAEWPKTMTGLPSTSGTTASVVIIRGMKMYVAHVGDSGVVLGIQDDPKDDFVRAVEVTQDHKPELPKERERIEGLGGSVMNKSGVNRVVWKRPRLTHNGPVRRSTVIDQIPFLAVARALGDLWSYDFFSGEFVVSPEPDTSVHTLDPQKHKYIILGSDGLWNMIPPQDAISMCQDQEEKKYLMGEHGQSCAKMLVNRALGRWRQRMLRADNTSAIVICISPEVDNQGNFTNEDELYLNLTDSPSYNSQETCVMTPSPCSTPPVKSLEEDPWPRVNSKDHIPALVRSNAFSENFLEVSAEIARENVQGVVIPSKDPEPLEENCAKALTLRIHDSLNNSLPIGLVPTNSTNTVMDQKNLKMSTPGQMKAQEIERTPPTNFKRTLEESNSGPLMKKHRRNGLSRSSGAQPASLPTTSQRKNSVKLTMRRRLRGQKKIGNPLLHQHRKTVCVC
Method in brief: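 WIP1 (10 nM final) was preincubated 1 h at room temperature with compounds in Tris-HCl pH 7.5, 30 mM MgCl2, TCEP, EGTA, BSA; 2 uM VEPPL-pS-QETFS phosphopeptide was added for 5 min, quenched with formic acid, and dephosphorylated product quantified by RapidFire MS.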

[9] = target: Protein phosphatase 1D (Homo sapiens) (UniProt O15297); experiment: Rhodamine-PBP qHTS Assay for Modulators of WT P53-Induced Phosphatase 1 (WIP1) (AID 1347425)
Method in brief: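 5 nM WIP1 + 10 uM Rh-PBP, 50 mM Tris pH 7.5, 30 mM MgCl2, 1 mM TCEP, 0.1 mM EGTA, BSA; cpds pinned, 1 hr RT; + 10 uM phosphopeptide; fluorescence 1-min reads x 11 min; delta = f1 - f0.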

Measured: Potency

O=C1NC(=O)/C(=C/c2ccc(-c3ccc(F)cc3O)o2)S1
inactive: [1] | [2] | [3] | [4] | [5] | [6]

CC(C)NC[C@@H](O)c1ccc(O)c(O)c1
inactive: [1] | [3] | [4] | [5]

O=S(=O)(c1cccc2c(I)cccc12)N1CCCNCC1
inactive: [1] | [2] | [3] | [4] | [6]

Oc1cc(O)cc(/C=C/c2ccc(O)c(O)c2)c1
inactive: [1] | [2] | [4]

N.N.N.N.N.N.N.N.N.N.N.N.N.N.O.O.[Ru+4].[Ru+5].[Ru+5]
active: [3] 39.8 µM
inactive: [1]

OC[C@H]1O[C@@H](n2cnc3c(NC4CCCC4)ncnc32)[C@H](O)[C@@H]1O
inactive: [1] | [3] | [4] | [5] | [6]

COc1cc(SC)ccc1C(=O)N1CCC(Cc2ccccc2)CC1
inactive: [1] | [2] | [3] | [4] | [5]

CC(C)(C=O)Cc1cc(C(C)(C)C)c(O)c(C(C)(C)C)c1
inactive: [1] | [3] | [4] | [5] | [6]

Cn1c(=O)c2[nH]c(-c3ccccc3)nc2n(C)c1=O
inactive: [1] | [3] | [4]

O=Nc1ccc2oc(=O)ccc2c1
inactive: [1] | [3] | [4] | [5] | [6]

O=C1NCc2c1c1c3ccccc3[nH]c1c1[nH]c3ccccc3c21
inactive: [1]

Nc1nc(Cl)nc2c1ncn2[C@@H]1O[C@H](CO)[C@@H](O)[C@H]1O
inactive: [1] | [3] | [4] | [5] | [6]

O=C1C(SCCO)=C(SCCO)C(=O)c2ccccc21
active: [4] 10 µM
inactive: [1] | [3]

O=C(O)CCCC[C@@H]1CCSS1
inactive: [1] | [3] | [4] | [5]

N[C@@H](CC(=O)O)C(=O)O
inactive: [1] | [3] | [4] | [5]

CC[C@@H](C)[C@H]1O[C@]2(CC[C@H]1C)C[C@@H]1C[C@@H](CC=C(C)[C@@H](O[C@H]3C[C@H](OC)[C@@H](O[C@H]4C[C@H](OC)[C@@H](O)[C@H](C)O4)[C@H](C)O3)[C@@H](C)C=CC=C3CO[C@@H]4[C@H](O)C(C)=C[C@@H](C(=O)O1)[C@]34O)O2
inactive: [1] | [3] | [4] | [5] | [6]

NCCCCC(=O)O
inactive: [1] | [3] | [4] | [5]

O=C1NC(=O)c2c1c(-c1ccccc1)cc1[nH]c3ccc(O)cc3c21
inactive: [1]

C[N+](C)(C)CCOP(=O)(O)OP(=O)([O-])OC[C@H]1O[C@@H](n2ccc(N)nc2=O)[C@H](O)[C@@H]1O
inactive: [1] | [3] | [4] | [5] | [6]

COc1cc2c(CCNC(C)=O)c[nH]c2cc1Cl
inactive: [1] | [3] | [4] | [5] | [6]

O=P(O)(O)C(Cl)(Cl)P(=O)(O)O
inactive: [1] | [3] | [4] | [5] | [6]

OCC1O[C@H]([S-])[C@H](O)[C@@H](O)[C@@H]1O.[Au+] (stereo partly specified)
active: [4] 12.6 µM
inactive: [1] | [3] | [5]

c1ccc(-c2ccccn2)nc1
inactive: [1] | [3] | [4] | [5]

COc1ccc(/C=C/C(=O)Nc2ccccc2C(=O)O)cc1OC
inactive: [1] | [2] | [4] | [5] | [7]

Brc1c(Br)c(Br)c2n[nH]nc2c1Br
inactive: [1] | [3] | [4] | [5]

O=C(c1ccc(OCCCc2cnc[nH]2)cc1)C1CC1
inactive: [1] | [3] | [4] | [5] | [6]

CC(C)NC[C@H](O)COc1cccc2[nH]ccc12
inactive: [1] | [3] | [4] | [5] | [6]

NO
active: [3] 56.2 µM
inactive: [1] | [4] | [5]

CN1CC(=O)N/C1=N/C(=O)Nc1cccc(Cl)c1
inactive: [1] | [8] | [9] | [3] | [4] | [5] | [6] | [7]

CC(N)C(=O)OC(C)(C)Cc1ccc(Cl)cc1 (stereo unspecified)
inactive: [1] | [8] | [9] | [3] | [4] | [5] | [6] | [7]

CN1CCc2ccccc2Cc2[nH]c3ccccc3c2CC1
inactive: [1] | [3] | [4] | [5]

C=C[C@@H]1CN2CC[C@@H]1C[C@H]2[C@H](O)c1ccnc2ccc(OC)cc12
inactive: [1]

CN1C2CC(OC(=O)[C@H](CO)c3ccccc3)CC1C1OC12 (stereo partly specified)
inactive: [1] | [3] | [4] | [5]
